This note sets out measurements from PubChem BioAssay (Tox21).

Inconclusive results are not listed. Where a call stands in place of a potency, no number is given. Active and inactive are the calls of the source. Calls come from the whole dose curve; as a rule, active = well fitted activation curve with a large enough effect in the signal ratio in the repeat runs (not every such curve was filed as active); inconclusive = weak or mixed curves, or effect the other way; inactive = no such curve, though single readings can be large or run the other way; the % refers to the signal ratio.
Potency is the fitted concentration of half-maximal effect.

The nature of the assay: qHTS assay for small molecule agonists of the antioxidant response element (ARE) signaling pathway (AID 743202). The settings on record: HepG2 ARE-bla reporter, beta-lactamase FRET, 16 h; series mostly up to 73.3 µM. In outline:
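Following a 16 h, 37 C exposure of reporter HepG2 cells (ARE-driven beta-lactamase, 2,000 cells/well) to compounds, FRET substrate was applied for 2 h at room temperature and fluorescence intensity recorded.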
(In general: Quantitative high-throughput screening tests each substance at several concentrations.)
In the case of `CCOc1ccc2[nH]cc(C(=O)NCc3ccccc3)c(=O)c2n1`, the Potency is 15.4 µM (active). To `Oc1ccc(Sc2ccc(O)cc2)cc1` belongs 22.8 µM (active). To `CC(C)(Oc1ccc(Cl)cc1)C(=O)OCCCOC(=O)C(C)(C)Oc1ccc(Cl)cc1` belongs “inactive”; to `Cc1ccc2c(ccc3ccccc32)c1`, “inactive”.

With `CN1CCC(OC(c2ccccc2)c2ccccc2)CC1`, the Potency result is “inactive”.

Take `O=C(Cl)c1c(Cl)cccc1Cl`: the Potency entry was “inactive”. As for `CCCCCCCC/C=C\CCCCCCCC(N)=O`, the entry is “inactive”. To `O=C1CCCCCO1` belongs “inactive”. To `CCCCC(CC)COCCCN` (stereo unspecified) belongs “inactive”; to `C=CC(C)(CCC=C(C)C)OC(=O)c1ccccc1` (stereo unspecified), “inactive”; to `COC(Cc1ccccc1)OC`, “inactive”. `O=C(O)c1cn(C2CC2)c2cc(Cl)c(F)cc2c1=O`: the Potency result was “inactive”. As for `CC(=O)c1c(C)c([N+](=O)[O-])c(C(C)(C)C)c([N+](=O)[O-])c1C`, the entry is “inactive”. As for `CC1CCc2cc(F)cc3c(=O)c(C(=O)O)cn1c23` (stereo unspecified), the entry is “inactive”. Turning to `CC(=O)O[C@H]1C[C@@H]2CC[C@@H]3[C@H](CC[C@@]4(C)[C@H]3C[C@H]([N+]3(C)CCCCC3)[C@@H]4OC(C)=O)[C@@]2(C)C[C@@H]1N1CCCCC1`, the Potency result is “inactive”. For `CCN1CCC[C@H]1CNC(=O)c1c(OC)ccc(Br)c1OC`, the Potency result is “inactive”. In the case of `COc1ccc2[nH]c(S(=O)Cc3ncc(C)c(OC)c3C)nc2n1` (stereo unspecified), the Potency is 10.6 µM (active). As for `CC(C)(C)c1cc(CO)cc(C(C)(C)C)c1O`, the figure is 31.2 µM (active); as for `CC(C)CC=O`, “inactive”; as for `COc1cc(C(C)(C)C)c(O)c(C(C)(C)C)c1`, “inactive”. As for `Nc1ccc(C(=O)N2CC3CC(CN(Cc4ccccc4)C3)C2)cc1`, the entry is “inactive”.
